Bioassay records (PubChem)
Only a selection was taken, and hits are over-represented in it overall.
Anaer choline gr: inhibitors of anaerobic choline-dependent gram-negative bacterial growth. Gram-negative bacterium anaerobic choline minimal medium, absorbance growth; active compounds read low. calls only. 55,000 tested, 0.2% active. AID 1963822; call rule not given here
Calls only; n = inactive; + = active, no number; ! = not active in a repeat.

SMILES	Anaer choline gr
Cc1ccc(S(=O)(=O)C=CC#N)cc1	n
CC1CCN(c2ccc(NC(=O)c3ccccc3Cl)c(C(=O)O)c2)CC1	+
COC(=O)c1ccc(C(=O)Nc2sc3c(c2-c2nc4ccccc4s2)CCN(C(C)C)C3)cc1	n
Cc1onc(-c2c(F)cccc2Cl)c1C(=O)N[C@@H]1C(=O)N2C(C(=O)O)C(C)(C)S[C@H]12 (stereo partly specified)	n
CO[C@H]1/C=C/O[C@@]2(C)Oc3c(C)c(O)c4c(O)c(c(/C=N/N5CCN(C)CC5)c(O)c4c3C2=O)NC(=O)/C(C)=C\C=C\[C@H](C)[C@H](O)[C@@H](C)[C@@H](O)[C@@H](C)[C@H](OC(C)=O)[C@@H]1C	+!
CCN(C(=O)c1c(C)oc2ncnc(N3CCCCC3)c12)c1cc(C)ccc1C	+
COc1ccc(Cc2nnc3sc(-c4c[nH]c5ccccc45)nn23)cc1OC	n
CC1CCN(S(=O)(=O)c2ccc3ncn(CC(=O)Nc4nc5ccccc5s4)c(=O)c3c2)CC1	n
CC(C)OC(=O)CCC/C=C\C[C@@H]1[C@@H](/C=C/[C@H](O)CCc2ccccc2)[C@H](O)C[C@@H]1O	+
Cc1cc(NC(=O)Cn2nc(C(=O)N3CCc4ccccc43)ccc2=O)no1	n
CN(C)c1nc2ncnc(SCC(=O)Nc3ccc4c(c3)OCO4)c2s1	n
Cc1noc(C)c1C1CCCN1C(=O)c1cc(C2CC2)on1 (stereo unspecified)	+
CCc1ccc(OCc2nc(CCN(C)C(=O)Nc3ccc(C(=O)OC)cc3)no2)cc1	+
O=C(CN1CCN(Cc2ccc(F)cc2Cl)S1(=O)=O)NCc1ccccc1Cl	n
CCCCC[C@H](O)CC[C@H]1[C@H](O)CC(=O)[C@@H]1CCCCCCC(=O)O	+!
CN(C)c1nc2ncn3c(=O)n(CC(=O)N4CCc5ccccc5C4)nc3c2s1	n
O=c1[nH]c(SCc2ccc(Cl)cc2)nc2c1CN(Cc1ccc(F)cc1)CC2	n
c1cc(N2CCOCC2)ncc1-c1noc(CN2CCSCC2)n1	n
OC(COc1ccc(Br)cc1)Cn1c(Cc2ccccc2)nc2ccccc21 (stereo unspecified)	n
CCOC(=O)c1noc2ncn(CC(=O)Nc3ccc(F)cc3F)c(=O)c12	n
CCc1nnc(-c2cc(S(=O)(=O)NCC3CCCO3)c[nH]2)o1 (stereo unspecified)	n
CN1CCc2c(sc3c2CN(C(=O)Nc2cccc(Cl)c2)C(c2ccccc2)c2cccn2-3)C1 (stereo unspecified)	n
Cc1noc2nc[nH]c(=O)c12	+
CCOc1ccccc1NC(=O)Nc1ccc(-c2nc3ccccc3s2)cc1	n
COC(=O)c1cccc(NC(=O)C2=Cc3cc(C)ccc3OC=C2)c1	n
SMILES	Anaer choline gr
CCC(=O)N1CCCN(S(=O)(=O)CC)CC1	n
COc1ccc(-c2cc(C(=O)N3CCCC3c3ccc(Cl)cc3)no2)cc1OC (stereo unspecified)	n
O=C(C(=O)N1CCNc2ccccc2C1)c1ccccc1	n
Cn1c(-c2nnc(SCC(=O)Nc3ccc4c(c3)OCO4)o2)cc2ccccc21	n
CN1CCN(CCNC(=O)c2cc3n(n2)CCCC3)CC1	n
Cc1nc2scc(C)n2c(=O)c1NC(=O)C(C)C	n
COc1cccc(CSc2nc3ccncc3n2Cc2ccc(C(=O)NC3CCCC3)cc2)c1	n
CN(C)CC/C=C1\c2ccccc2Sc2ccc(Cl)cc21	n
COC(=O)c1ccccc1NC(=O)N1CCCN(c2ccc(=O)n(-c3ccc(F)cc3)n2)CC1	n
Cc1ccc(-c2n[nH]c(=O)c3c2CCCC3)cc1S(=O)(=O)N1CCCCC1	n
Cn1nnc2cc(C(=O)Nc3cccc(F)c3)ccc21	n
O=C(CCc1nc(CSc2nc3cc(Cl)ccc3o2)no1)Nc1c(F)cccc1F	n
Cc1ccc(NC(=O)Nc2ccc(SCc3cc(=O)n4c(ncn4C(C)C)n3)cc2)cc1C	n
CCOC(=O)C1CCCN(C(=O)c2ccc(NC(=O)N3CCSc4nc(C)cc(C)c43)cc2)C1 (stereo unspecified)	n
C=CCn1nc(SCC(=O)OCC)n2c(=O)c3c(nc12)-c1ccccc1CC3(C)C	n
CCCOc1ccc(C2CC(=O)Nc3c2cnn3-c2ccc3nnc(C)n3n2)cc1OCC (stereo unspecified)	n
COc1ccccc1CNC(=O)c1ccc(N2CCCC2)c(NC(=O)Nc2ccccc2Cl)c1	n
CCN1CCN(C(=O)[C@@H]2CCCN2C(C)=O)CC1	n
O=S(=O)(c1ccc(Br)cc1)N1CCN(c2ccc(N3CCCC3)nn2)CC1	n
O=C(Nc1ccc(Cl)cc1)N1CC=C(c2c[nH]c3ccccc23)CC1	n
COC(=O)c1cccc(NC(=NCc2ccncc2)NC(=O)c2ccc3c(c2)OCO3)c1	n
COc1ccccc1NC(=O)Nc1ccc2nc(SCC(=O)Nc3ccccc3C)sc2c1	n
Cc1[nH]c(C)c(S(=O)(=O)N2CCC(C(=O)N3CCC(C)CC3)CC2)c1C(=O)N1CCCCC1	n
CC(C)(C)c1csc(-c2csc(S(=O)(=O)Nc3ccc(F)c(Cl)c3)c2)n1	n
CC/C=C\C/C=C\C/C=C\C/C=C\C/C=C\CCCCCC(=O)O	n
SMILES	Anaer choline gr
Cc1cc(N2CCCC2)nc(N2CCN(S(=O)(=O)c3ccc(Br)cc3)CC2)n1	+
CN1CCc2c(sc(NC(=O)CN3C(=O)c4ccccc4C3=O)c2-c2nc3ccccc3s2)C1	n
C=CCn1nnc(NCc2ccc(-c3ccc(Cl)cc3Cl)o2)n1	n
Cc1cccc(NC(c2ccc3c(c2)OCO3)c2c(NC(=O)c3ccccc3)sc(C)c2C)n1 (stereo unspecified)	n
O=C(Nc1cnn(-c2ncc(N3CCCC3)cn2)c1)C1CCC1	+
Cc1[nH]c(C)c(S(=O)(=O)N2CCC(C(=O)N3CCc4ccccc43)CC2)c1C(=O)N1CCCC1	+
NC[C@@H]1O[C@H](c2ccccc2)Cc2c1ccc(O)c2O	n
COc1ccc(-c2cc(Oc3cccc(C(=O)NCc4ccc(OC)cc4OC)c3)ncn2)cc1	n
OC[C@H]1O[C@H](O[C@H]2[C@H](O)[C@@H](O)[C@H](O)O[C@@H]2CO)[C@H](O)[C@@H](O)[C@@H]1O	n
Clc1ccc(-c2cc(-c3nc(-c4cccnc4)no3)[nH]n2)cc1	n
O=C(Nc1cnn(-c2ncc(N3CCSCC3)cn2)c1)C1CCOC1 (stereo unspecified)	n
O=C(CSc1nnc(-c2cccnc2)o1)Nc1ccc2c(c1)OCO2	+
Cc1ccc(NC(=O)c2cc3sc4ccccc4c3s2)cc1C	n
CN(C)c1cccc(-c2nn3c(CSc4ccccc4)nnc3s2)c1	n
CN1CCN(c2ccc(NC(=O)c3ccccc3Cl)c(C(=O)O)c2)CC1	n
CC(=O)N1CCC2(CC1)OC(=O)C(C)=C2C(=O)N1CCOCC1	n
COc1ccccc1NC(=O)NCc1ccnc(N2CCCCC2)c1	+
CNC(=O)NCC(c1ccc(F)cc1)c1c[nH]c2ccccc12 (stereo unspecified)	n
Cc1ccc(NC(=O)CSc2nnc(-c3ccncc3)o2)cc1Cl	n
CCCCN(C)c1ccc(NC(=O)c2ccccc2Cl)c(C(=O)O)c1	+
C=CCN1CCN(C2CCN(S(=O)(=O)c3ccc(OCC)cc3)CC2)C(=O)C1=O	n
